Shown are actives, neighbours in structure and some others; about 3.1% of the full set was active somewhere.
proKLK7 act: proKLK7 zymogen activators, primary screen, biochemical, fluorescence intensity; activation, % at 7 µM; 370,000 tested, 0.9% active; AID 652039, 2013; purified proKLK7, EDANS-DABCYL substrate fluorescence; 100% is mature enzyme control, 0% vehicle; Kallikrein-7 (Homo sapiens), P49862;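 active = activation above the mean of all tested compounds plus 3 SD, computed per campaign excluding outliers beyond control limits, cut at about 13% in these data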
Target sequence (P49862 whole entry, looked up): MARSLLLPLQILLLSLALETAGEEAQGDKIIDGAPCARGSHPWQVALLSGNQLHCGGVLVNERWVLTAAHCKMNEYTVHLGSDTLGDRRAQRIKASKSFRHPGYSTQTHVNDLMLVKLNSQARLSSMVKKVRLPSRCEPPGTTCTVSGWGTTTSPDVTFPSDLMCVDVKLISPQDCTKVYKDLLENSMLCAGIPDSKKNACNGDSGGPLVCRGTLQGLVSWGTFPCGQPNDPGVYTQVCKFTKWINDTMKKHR
Neddylation inh: inhibitors of cullin neddylation, primary screen, biochemical, TR-FRET, uHTS, NAE and Ubc12; NEDD8-conjugating enzyme Ubc12 (Homo sapiens) + NEDD8-activating enzyme E1 regulatory …; calls only at 25 µM; 360,000 tested, 0.58% active; AID 651699, 2012; in the data active = inhibition above about 36%
Rin1-Abl PPI inh: inhibitors of Rin1-Abl protein binding, primary screen, biochemical, TR-FRET | Tyrosine-protein kinase ABL1 (Homo sapiens) + Ras and Rab interactor 1 (Homo sapiens), … | inhibition, % at 7.35 µM | 360,000 tested, 0.4% active; in the data active = inhibition above about 5%, passing the limit was not always enough
LEDGF integ inh: blockers of LEDGF/p75-dependent integrase strand transfer – biochemical, TR-FRET, high throughput, primary screen. HIV-1 integrase (with human LEDGF/p75). TR-FRET IN-LEDGF/p75 DNA integration, Eu/Cy5. inhibition, % at 3.7 µM. 370,000 tested, 0.64% active. AID 743269, 2014;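 active = inhibition above the screen-wide mean plus 3 SD, cut at about 13% in these data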;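 note: signal is the Cy5 over europium emission ratio at 671 and 618 nm; 0% = plate median of compound wells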
MBD2 inh: inhibitors of MBD2 binding to methylated DNA, primary screen, biochemical, TR-FRET, DNA-binding domain, human; inhibition, % at 4.4 µM; 370,000 tested, 0.31% active; Methyl-CpG-binding domain protein 2 (Homo sapiens), Q9UBB5; MBD2 binding to methylated oligonucleotide; in the data active = inhibition above about 13%
UHRF1 binding: UHRF1 methylated DNA binding inhibitors, primary screen, counter-screen for MBD2 inhibitor project, biochemical, TR-FRET, human UHRF1, single concentration; UHRF1 binding to methylated oligo; inhibition, % at 4.4 µM; 370,000 tested, 0.75% active; AID 687016, 2013; E3 ubiquitin-protein ligase UHRF1 (Homo sapiens), Q96T88; in the data active = inhibition above about 21%;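 note: UHRF1 SRA domain binding a hemimethylated CpG hairpin DNA probe; 0% = median of test compound wells and 100% = reference inhibitor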
Numbers without * were called inactive; i = inactive; x = not tested or not shown; + = active, no number.

SMILES	proKLK7 act	Neddylation inh	Rin1-Abl PPI inh	LEDGF integ inh	MBD2 inh	UHRF1 binding
Cc1ccc(C(=O)Nc2scc(-c3ccccc3)c2C(=O)O)cc1	-0.1	+	-3.3	6.2	2.7	2.6
CCCCOCCCNC(=O)C[C@H]1C[C@@]2(C(=O)OC)C(=C[C@H](COCc3ccccc3)O[C@@H]2C)N(Cc2ccco2)C1=O	0.5	x	x	0.6	2.9	-2.9
COc1ccc(NC(=O)/C=C/c2ccc(OC)c(OC)c2)cn1	-0.2	i	-3.5	-1.8	1.9	-1.6
CC(=O)c1cccc(NC(=O)N2CCCC2C(=O)Nc2cccc(C)c2)c1 (stereo not drawn)	-0.1	i	-4.4	1.1	9.2	20.9*
CC(C)=CCOc1ccc2c(C)c(CC(=O)N3C[C@H]4C[C@@H](C3)c3cccc(=O)n3C4)c(=O)oc2c1C	-15.8	x	2.4	3.0	-0.5	34.9*
O=C(NC(=S)NC1CCSC1=O)c1cccs1 (stereo not drawn)	0.7	i	0.8	-2.2	-3.3	49.7*
Cc1cc(Br)cc2c1NC(=O)C2(c1c(C)n(C)n(-c2ccccc2)c1=O)c1c(C)n(C)n(-c2ccccc2)c1=O	-0.8	i	1.6	-3.1	4.1	-0.3
CCOC(=O)NN1C(=O)c2ccccc2NC1(C)C	8.7	x	0.3	-0.8	1.2	-2.6
O=C(N/N=C/c1ccc(OC(=O)c2ccccc2Cl)cc1)c1cc(O)cc(O)c1	0.1	i	3.9	17.4*	11.6	37.3*
Cc1ccc(-c2nc3ncccc3o2)cc1N	0.3	i	2.6	0.0	2.2	-5.0
CC1=C(C(=O)N(C)C)CC(CC(=O)NC2CCCC2)C(=O)N1CCC1=CCCCC1 (stereo not drawn)	0.6	i	-3.6	2.6	-4.7	-1.2
O=C(O)c1ccc2c(=O)n3c(nc2c1)/C(=C/c1cccc(Cl)c1Cl)CC3	1.0	+	-1.0	-2.8	-2.5	-3.5
COC(=O)[C@]12C[C@H](CC(=O)NCc3cccc(C(F)(F)F)c3)C(=O)N(Cc3cccc4ccccc34)C1=C[C@H](C(C)C)O[C@@H]2C1CC1	0.3	x	x	-1.7	2.5	-1.0
COc1ccc(NC(=O)c2cccc(S(=O)(=O)N3CCN(c4ccccc4)CC3)c2)c(OC)c1	0.0	i	-1.3	-1.4	5.2	21.7*
C=CCOC(=O)C1=C(C)NC(SCC(=O)N(CC)CC)=C(C#N)C1c1ccccc1 (stereo not drawn)	-0.2	i	-0.3	1.4	-2.8	2.3
CCCn1c(SCC(=O)c2cc(C)n(C3CC3)c2C)n[nH]c1=O	-0.4	i	2.9	-1.9	-4.0	25.9*
CC(C)Cc1nc(N2CCN(C(=O)c3ccco3)CC2)c(C#N)c2c1CCCC2	-1.4	i	-1.2	2.9	1.6	-0.9
CC(C)N(C(=O)[C@H]1C[C@H](CC(=O)NCc2ccco2)C(=O)N2CCc3c([nH]c4cc(-c5ccco5)ccc34)[C@]12C)C(C)C	34.6*	x	-0.2	0.5	-3.3	0.1
COc1ccc(CCC(=O)N(C)CC(=O)Nc2ccc(N3CCOCC3)cc2)cc1	0.2	i	-2.4	3.6	-3.3	-1.3
CCN(CC(=O)NCc1ccc(F)cc1)C(=O)C(C)Oc1cccc(Cl)c1 (stereo not drawn)	-0.6	i	0.6	-0.5	9.6	22.6*
CCOc1ccc(C(=O)Nc2ccc3c(c2)OCO3)cc1OCC	0.5	i	3.0	3.5	10.0	24.7*
CCCCC(CC)C(=O)Oc1ccc(O)c(C(C)(C)C)c1 (stereo not drawn)	0.3	i	9.2*	1.4	8.3	5.3
O=C(CCc1ccccc1)N[C@H]1[C@H](OCc2ccccc2)CCC[C@@]12C(=O)N(Cc1ccccc1)c1ccccc12	-0.5	x	x	-4.8	2.5	-0.8
O=C(CN1CCN(c2ccccc2F)CC1)c1ccc(O)c(O)c1	0.1	i	0.1	63.9*	-3.9	5.7
CN(c1ncc(C(F)(F)F)cc1Cl)N1C(=O)c2cccc([N+](=O)[O-])c2C1=O	0.1	i	1.5	4.3	1.3	22.7*
SMILES	proKLK7 act	Neddylation inh	Rin1-Abl PPI inh	LEDGF integ inh	MBD2 inh	UHRF1 binding
Cc1cc(=O)oc2cc(OCC(=O)N3CCCC3)c(Cl)cc12	11.5	+	2.6	-2.3	1.9	-0.5
COc1cc(NC(=O)CSc2cc(C)c3cc(C)cc(C)c3n2)c(C(=O)O)cc1OC	0.8	i	0.0	1.3	2.0	1.1
Cc1c(NC(=O)C2CCCN(S(=O)(=O)c3ccc(F)cc3)C2)c(=O)n(-c2ccccc2)n1C (stereo not drawn)	-0.6	x	x	-2.3	-3.1	-0.2
COc1ccc(C2CC(C(F)(F)F)n3nc(C(=O)NCc4cn(C)nc4C)c(Cl)c3N2)cc1 (stereo not drawn)	0.1	i	0.8	-4.2	-1.5	1.2
CCOC(=O)c1ccccc1NC(=O)Cc1ccc(OC)c(S(=O)(=O)N2CCOCC2)c1	0.2	i	-0.8	1.4	1.3	4.5
O=S(=O)(c1cccs1)N1CCC(c2cn3ccccc3n2)CC1	0.9	x	x	-1.6	3.2	-0.6
Cc1[nH]n(S(=O)(=O)c2ccccc2)c(=O)c1N=Nc1cccc(Cl)c1	0.1	i	-0.6	-5.7	5.2	33.6*
O=C(COc1cccnc1[N+](=O)[O-])NC1CCS(=O)(=O)C1 (stereo not drawn)	0.1	i	-6.1	2.9	8.4	26.5*
CCCCNC(=O)O[C@H]1CC[C@@]23CCCN2C(=O)CCC[C@H]3[C@H]1CCC	x	x	x	5.5	2.8	5.9
O=C1c2ccccc2C(=O)N1c1nc2nccc(-c3ccccc3)n2n1	3.9	i	5.4	2.2	3.8	0.7
Cc1ccc(-n2[nH]c3c4c(ccc3c2=O)C(=O)c2ccccc2C4=O)cc1	0.3	i	-2.6	-3.0	4.2	26.7*
CCc1ccc(C(=O)NNC(=O)c2ccc(=O)n(C)n2)cc1	-0.6	i	1.2	-1.7	-6.2	-3.5
C[C@H](NC(=O)c1ncn(C)c1C(=O)N[C@@H](C)c1ccccc1)c1ccccc1	0.5	i	0.6	2.1	0.0	1.6
CC(C)c1ccc(/C=C2\C(=O)N(CCN3CCOCC3)C(=S)N2C)cc1	0.5	i	-2.7	-0.8	-2.6	21.7*
CCCCc1ccc(NC(=S)N2CCN(c3ccccn3)CC2)cc1	0.0	i	1.6	-2.7	0.8	-1.0
COc1ccc(C(=O)C2CCCN(C(=O)c3c4c(nn3C)CCCC4)C2)cc1F (stereo not drawn)	-1.4	i	0.0	-4.4	1.6	39.0*
Cc1occc1-c1nnc(SCC(=O)N[C@@H]2CCc3ccccc32)n1-c1ccccc1	0.4	x	x	4.7	-3.2	-4.0
CC1=C(C(=O)N(C)C)CC(CC(=O)NCc2cccs2)C(=O)N1Cc1ccc(F)cc1 (stereo not drawn)	-1.1	i	2.9	-1.2	8.5	23.5*

Screening data deposited in PubChem by several laboratories.
